# High-throughput results as filed in PubChem.
# Shown are actives, neighbours in structure and some others; about 2.2% of the full set was active somewhere.
# Ba/F3 V617F tox = loss of viability in JAK2V617F-driven Ba/F3 cells; AID 1446; 220,000 compounds, 1.1% hits; Ba/F3 EpoR-JAK2V617F viability, ATP luminescence; inhibition, % at 5.6 µM;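 active means inhibition above the campaign mean plus 3 SD over all tested compounds, cut at about 24% in these data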;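 further: cytokine-independent growth of Ba/F3 cells driven by EpoR plus mutant JAK2; 0% = DMSO-treated cells and 100% = JAK inhibitor I control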
# APP transl inh = APP translation inhibition. SH-SY5Y APP 5'UTR-luciferase reporter, luminescence. inhibition, % at 2 µM. 190,000 compounds, 0.82% hits. AID 1285;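 active means inhibition above a set limit, derived from the sample mean plus 3 SD, cut at about 45% in these data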
# BaF3 parental = reduces parental Ba/F3 cell viability, JAK2V617F counter-screen. CellTiter-Glo ATP luminescence. inhibition, % at 5.6 µM. 220,000 compounds, 1.1% hits;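 active means inhibition above a per-campaign cutoff, the mean inhibition of all tested compounds plus 3 SD, cut at about 27% in these data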;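 further: 0% = DMSO wells and 100% = JAK Inhibitor I control wells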
# IEC-6 tox = counter-screen for KLF5 inhibitors: cytotoxicity in IEC-6 cells. IEC-6 cytotoxicity, luminescence viability. inhibition, % at 5 µM. 290,000 compounds, 0.78% hits; in the data active means inhibition above about 22%;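 further: 0% = plate median of test compound wells and 100% = cytotoxic reference compound wells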
# KLF5 inhibitor = suppresses KLF5 promoter-driven expression; DLD-1 KLF5 promoter-luciferase reporter, luminescence; inhibition, % at 5 µM; 290,000 compounds, 0.23% hits; AID 1700;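 active means inhibition above a per-plate limit of that plate's mean compound inhibition plus 3 SD, cut at about 60% in these data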;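 further: 0% = DMSO wells and 100% = LY294002 at 200 µM; higher means less KLF5 promoter-driven luciferase light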
# aSyn 5UTR inh = MLPCN primary screen, SNCA 5' untranslated region; alpha-synuclein 5'UTR reporter, inhibitor activity; inhibition, % (tested at 7.5 µM); 300,000 compounds, 0.82% hits; in the data active means inhibition above about 60%;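 further: H4 neuroglioblastoma cells stably carrying SNCA 5'UTR luciferase fusion; 0% = DMSO wells and 100% = positive control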
# BaF3 parental 2 = parental Ba/F3 viability inhibition for JAK2V617F counter-screen; shares compounds with Ba/F3 V617F tox; CellTiter-Glo luminescence; cells kept alive by added IL-3; inhibition, % at 5.6 µM; 580 compounds, 31% hits; AID 1520;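 active means cell growth inhibition above the hit limit set in the earlier mutant JAK2 cell screen, cut at about 27% in these data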;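 further: plate controls were DMSO-treated cells for no effect and JAK Inhibitor I control wells for full effect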
# JAK2V617F conf = Ba/F3 EpoR-JAK2V617F viability loss, confirmation | shares compounds with Ba/F3 V617F tox | CellTiter-Glo luminescence | inhibition, % at 5.6 µM | 580 compounds, 66% hits;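 active means mean inhibition above the hit cutoff derived in the earlier primary screen, cut at about 25% in these data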;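 further: 0% = DMSO-treated cells and 100% = JAK inhibitor I control wells; higher means lower luminescence from reduced cell ATP and viability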
# * marks the source's active call; other numbers are inactive results; . = no result shown.
SMILES,Ba/F3 V617F tox,APP transl inh,BaF3 parental,IEC-6 tox,KLF5 inhibitor,aSyn 5UTR inh,BaF3 parental 2,JAK2V617F conf
CCCCn1c(SCC(=O)c2ccc(O)c(O)c2)nc2ccsc2c1=O,40*,-14,12,-3,-22,30,32*,88*
O=C(O)c1ccccc1OCc1nc2ccccc2s1,.,.,.,1,-71,-146,.,.
O=c1[nH]c(C2CCN(S(=O)(=O)c3ccc(S(=O)(=O)NC4CC4)cc3)CC2)nc2c1nnn2Cc1cccc(F)c1,.,.,.,-1,29,7,.,.
Cc1ccc(NC(=O)O/N=C/c2c(C)nn(C(C)(C)C)c2C)cc1Cl,-1,.,-1,7,26,77*,.,.
Cc1cc(C(=O)Nc2cnc3ccccc3c2)ccc1[N+](=O)[O-],28*,-204,1,7,-107,-132,-5,-7
Cc1ccc(NC(=S)N(CCCN2CCC(C)CC2)Cc2ccco2)cc1C,25*,5,14,-4,-27,-4,29*,46*
O=S(=O)(O)c1cccc2c(N=Nc3ccc(O)c4ncccc34)cccc12,.,.,.,-6,-20,9,.,.
COc1cccc(-n2nnnc2S(C)(=O)=O)c1,52*,4,2,39*,22,10,32*,95*
CC(C)NC(=S)N/N=C1\CCCc2ccccc21,1,-8,4,3,-16,-44,.,.
O=C1C(Cl)=C(NC(=O)c2ccccc2)C(=O)C(Cl)=C1NC(=O)c1ccccc1,.,.,.,100*,-2,-37,.,.
Cc1ccc2ccc[n+](Cc3ccccc3)c2c1,.,.,.,.,.,-5,.,.
O=[N+]([O-])c1cc(-c2ncccn2)c([N+](=O)[O-])s1,4,76*,2,5,2,-20,.,.
CC(C)(C)c1ccccc1NC(=S)NC1CCCC1,.,.,.,9,-10,-3,.,.
C(=N\Nc1nc2ccccc2[nH]1)/c1cccc2nccnc12,50*,.,3,12,27,67*,51*,63*
CCC(C)[C@H](NC(=O)Nc1ccc(C)cc1C)C(=O)O (stereo partly drawn),-3,.,-2,0,18,7,.,.
CC(C)Cc1nc2sc3c(c2c(=O)n1N)CC(C)(C)OC3,-3,.,5,-5,-18,2,.,.
[O-][N+]1=c2ccc(Nc3ccccc3)cc2=NC12CCCCC2,42*,33,8,10,-1,-57,5,98*
O=C(CCC1CCN(C(=O)c2cncs2)CC1)Nc1ccccc1,.,.,.,0,-2,7,.,.
Nc1c(N=Nc2ccccc2F)c(=O)[nH]n1-c1ccccc1,4,-61,7,5,-42,-125,.,.
COc1ccc(OC)c(NC(=O)c2nnn(Cc3ccccc3C)c2N)c1,24*,-9,20,7,32,40,37*,30*
CCC1=Nc2cc(C(=O)O)ccc2Sc2ccccc21,-6,-8,5,-4,11,7,.,.
Cc1ccccc1N1CCN(Cc2c[nH]c3ccccc23)CC1,35*,15,2,2,-19,37,-5,29*
Cc1cc(C)n(-c2nc(NCCCN(C)C)c3c4c(sc3n2)CCCC4)n1,4,.,1,8,-20,-36,.,.
COCCNC(=O)Cc1c(C)c2c(cc(C)c3c(C)coc32)oc1=O,.,.,.,0,-52,-15,.,.
CCOc1ccc(NCCC#N)cc1,44*,-17,4,-4,-18,-22,-4,-9
CCCCNC(=S)N=Nc1c(O)n(Cc2ccccc2)c2ccccc12,4,-12,7,0,-7,4,.,.
O=S(=O)(/N=C(/c1ccccc1)N1CCOCC1)c1ccc(Br)cc1,.,.,.,-1,-47,-38,.,.
Cc1ccc(Cl)c(NC(=O)COC(=O)c2ccccc2C(=O)c2ccc(Cl)c([N+](=O)[O-])c2)c1Cl,4,52*,7,12,-2,-6,.,.
CCOC(=O)/C=C/S(=O)(=O)c1ccc(NC(C)=O)cc1,58*,74*,4,5,-15,-58,21,24*
